Our source for the Potency, max response and outcome values is PubChem BioAssay (NCATS).

SMILES strings stand for the structures. Several values for one entry are separate records, joined by “and”; a condition that tells them apart may be missing. Equal values may be shown once. Records with an inconclusive call do not appear. More than one record can exist for a structure, and the calls need not agree. A number with no mark means an inactive call. Activity calls are given as the source filed them. The call rests on the fitted dose curve; in most records, active means well fitted inhibition curve with a large enough effect; inconclusive means small, poorly fitted or top-dose-only effect; inactive means flat fitted curve, though single readings scatter.

In one test the test system is HB3. The test can be described thus: qHTS profiling for inhibitors of Plasmodium falciparum proliferation (AID 504749).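 Further: 0% = DMSO vehicle and full inhibition = artemisinin control.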 Particulars: P. falciparum in erythrocytes, SYBR Green DNA, 72 h; series mostly up to 28.7 µM. The essentials: (§1)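 In a 72 h erythrocytic culture (37 C, humidified, 5% CO2) at 2.5% hematocrit and 0.3% starting parasitemia, compounds were tested; SYBR Green I in detergent lysis buffer stained parasite DNA overnight.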

The test system of the next test is ICS. Described as above. Particulars: P. falciparum in erythrocytes, SYBR Green DNA, 72 h; series mostly up to 28.7 µM. The method, boiled down:
as §1

In a further test the test system is JCK. The test is described as above. The settings on record: P. falciparum in erythrocytes, SYBR Green DNA, 72 h; series mostly up to 28.7 µM. The essentials:
as §1

In a further test the test system is N140. The description is as above. Particulars: P. falciparum in erythrocytes, SYBR Green DNA, 72 h; series mostly up to 28.7 µM. The method, boiled down: as §1
In another test the test system is P93_24. The test is described as above. The settings on record: P. falciparum in erythrocytes, SYBR Green DNA, 72 h; series mostly up to 28.7 µM. The essentials: as §1
The next test has as its system P94_40. Described as above. The settings on record: P. falciparum in erythrocytes, SYBR Green DNA, 72 h; series mostly up to 28.7 µM. The essentials: as §1
A further test has as its system PAD. The description is as above. Particulars: P. falciparum in erythrocytes, SYBR Green DNA, 72 h; series mostly up to 28.7 µM. The method, boiled down: as §1
The subject of another test is PC15. The description is as above. The settings on record: P. falciparum in erythrocytes, SYBR Green DNA, 72 h; series mostly up to 28.7 µM. The method, boiled down: as §1
The subject of the next test is PC49. Described as above. The settings on record: P. falciparum in erythrocytes, SYBR Green DNA, 72 h; series mostly up to 28.7 µM. The essentials:
as §1

In another test the test system is SC27B. The description is as above. Particulars: P. falciparum in erythrocytes, SYBR Green DNA, 72 h; series mostly up to 28.7 µM. The method, boiled down: as §1
The test system of a further test is TAB109. The test is described as above. The settings on record: P. falciparum in erythrocytes, SYBR Green DNA, 72 h; series mostly up to 28.7 µM. The method, boiled down:
as §1

In the next test the test system is TAB113. The description is as above. The settings on record: P. falciparum in erythrocytes, SYBR Green DNA, 72 h; series mostly up to 28.7 µM. The method, boiled down: as §1
In another test the test system is TAB165. Described as above. Particulars: P. falciparum in erythrocytes, SYBR Green DNA, 72 h; series mostly up to 28.7 µM. The method, boiled down:
as §1

In the next test the test system is W2. Described as above. The settings on record: P. falciparum in erythrocytes, SYBR Green DNA, 72 h; series mostly up to 28.7 µM. The method, boiled down:
as §1

The test system of another test is CRL-7250. The test can be described thus: Cytotoxic Profiling of Annotated Libraries Using Quantitative High-Throughput Screening (AID 1296008). Further: potency means the concentration at half of the fitted maximal effect. On max response: on the % scale 0 is the no-effect control and ±100 the full control effect. The settings on record: Five cell lines viability, CellTiter-Glo ATP luminescence, 48-72 h; max response: stronger effect = lower value. The essentials: (§2)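 Cytotoxicity was measured as CellTiter-Glo ATP luminescence, read after 10 min at room temperature. Compound treatment of the cells lasted 48 or 72 hr at 37 degrees Celsius in a qHTS format.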

The next test relates to HEK293. The description is as above. The settings on record: Five cell lines viability, CellTiter-Glo ATP luminescence, 48-72 h; max response: stronger effect = lower value. The method, boiled down: as §2
The next test concerns HaCat. The description is as above. Particulars: Five cell lines viability, CellTiter-Glo ATP luminescence, 48-72 h; max response: stronger effect = lower value. The method, boiled down: as §2
The next test has as its system KB-3-1. The description is as above. Particulars: Five cell lines viability, CellTiter-Glo ATP luminescence, 48-72 h; max response: stronger effect = lower value. The method, boiled down:
as §2

For a further test, the system named is GB4. The test is described as follows: qHTS profiling for inhibitors of Plasmodium falciparum proliferation (AID 504749).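 Further: 0% = DMSO vehicle and full inhibition = artemisinin control.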 Particulars: P. falciparum in erythrocytes, SYBR Green DNA, 72 h; series mostly up to 28.7 µM. The essentials: as §1
A further test concerns PC26. Described as above. The settings on record: P. falciparum in erythrocytes, SYBR Green DNA, 72 h; series mostly up to 28.7 µM. The method, boiled down:
as §1
Further: nearly all actives have a fitted effect of over 60% in size.

In the case of `CC(C)c1cccc(C(C)C)c1O`, the Potency entry with HB3, with ICS, in the test on JCK, in the test with N140, in the test with P93_24 and with P94_40 was “inactive” each time. Further, the Potency entry with PAD, in the test on PC15, in the test with PC49, in the test with SC27B, with TAB109 and in the test on TAB113 was “inactive” throughout. Further, the Potency result with TAB165 and in the test on W2 was “inactive” in each case. Also, the max response with CRL-7250 is -8.58% and -1.5%; with HEK293, -6.49%; in the test with KB-3-1, 9.44%. The outcome in the test on HEK293 and in the test on HaCat was inactive.

For the compound `O=[N+]([O-])O[C@H]1CO[C@H]2[C@@H]1OC[C@H]2O[N+](=O)[O-]`, the max response is -11.3% in the test on CRL-7250 and 1.42% in the test on HEK293.

Turning to `C[C@]12CC[C@@H]3c4ccc(OC(=O)N(CCCl)CCCl)cc4CC[C@H]3[C@@H]1CC[C@@H]2OP(=O)(O)O`, in the test with CRL-7250, the Potency is 10.5 µM (active). Further, the result in the test on CRL-7250, in the test on HaCat and in the test on KB-3-1 was inactive. The results for the max response in the test on HEK293, in the test on HaCat and in the test on KB-3-1 were -12.2%, 4.84% and -0.529%, respectively.

Consider `CC(Cc1ccccc1)N(C)Cc1ccco1` (stereo not given), for which the values for the max response in the test on CRL-7250 and in the test on HEK293 were -3.65% and -5.17%, respectively. The compound was called inactive in the test with HaCat.

Turning to `CC(C(=O)c1ccccc1)N(C)C` (stereo not given), the max response in the test on CRL-7250 is 3.38%. For the same compound, the result in the test on HaCat was inactive.

`C[C@]12CC[C@H]3[C@@H](CCC4=CC(=O)CC[C@@H]43)[C@@H]1CC[C@@H]2OC(=O)CCC1CCCCC1`: the compound was called inactive in the test with CRL-7250. Further, in the test with HaCat, the max response is 2.69%.

For `NCCc1ccc(O)cc1`, the Potency entry in the test on GB4, with HB3, in the test on ICS, in the test with JCK, in the test with N140 and in the test on P93_24 was “inactive” each time. The Potency result in the test with P94_40, with PAD, in the test on PC15, in the test with PC26, in the test on PC49 and in the test with SC27B was “inactive” in each case. For the same compound, the Potency entry with TAB109, in the test with TAB113, in the test with TAB165 and with W2 was “inactive” throughout. Besides, the max response is -9.28% with CRL-7250, 1.28% in the test with HaCat and -7.48% in the test with KB-3-1. The call with HEK293 was inactive.

Turning to `CNC(C)(C)Cc1ccccc1`, the Potency result with GB4, with HB3, in the test on ICS, in the test with JCK, in the test on N140 and with P93_24 was “inactive” in each case. Also, the Potency result in the test with P94_40, in the test on PAD, in the test with PC15, in the test with PC26, with PC49 and with SC27B was “inactive” in each case. The Potency result in the test on TAB109, in the test on TAB113, in the test with TAB165 and in the test on W2 was “inactive” in each case. Moreover, the max response in the test with CRL-7250 was -3%; with HEK293, -3.64%; with KB-3-1, 16.1%. Besides, in the test on HaCat, the compound was called inactive.

With `CCN[C@@H](C)Cc1ccccc1`, the max response in the test on CRL-7250 was -24.3%; in the test with HEK293, -15.1%; in the test with HaCat it was -12.1%; in the test with KB-3-1 it was 4.57%.

With `CCC1(CC)C(=O)C=CNC1=O`, the Potency result in the test with GB4, in the test on HB3, in the test with ICS, with JCK, with N140 and in the test with P93_24 was “inactive” each time. Moreover, the Potency result in the test on P94_40, in the test with PAD, in the test on PC15, with PC26, in the test with PC49 and in the test on SC27B was “inactive” in each case. Moreover, the Potency result in the test with TAB109, in the test on TAB113, in the test with TAB165 and in the test with W2 was “inactive” in each case. The max response is -2.85% in the test with CRL-7250, 4.85% in the test on HEK293, -9.12% in the test with HaCat and -0.338% in the test on KB-3-1.

For the compound `ClCCN1CCCC1`, in the test on CRL-7250, the max response was -0.393%. Also, the compound was called inactive with HaCat.

Turning to `O=c1[nH]oc2c1CCNC2`, the Potency result in the test with GB4, with HB3, in the test with ICS, with N140, in the test on P93_24 and in the test with P94_40 was “inactive” each time. The Potency result in the test on PAD, in the test with PC15, with PC26, with PC49, in the test with SC27B and in the test with TAB109 was “inactive” throughout. Also, the Potency result in the test with TAB113, in the test with TAB165 and in the test with W2 was “inactive” in each case. Besides, the figures for the max response in the test on CRL-7250, with HEK293 and in the test with KB-3-1 were -16.5%, -2.62% and -7.07%, respectively. Also, in the test with HaCat, the result was inactive.

Consider `O=P1(N(CCCl)CCCl)NCCCO1` (stereo not given), for which the Potency result in the test on GB4, with HB3, in the test with ICS, in the test on JCK, in the test on N140 and in the test with P93_24 was “inactive” throughout. Besides, the Potency entry in the test with P94_40, in the test with PAD, in the test with PC15, in the test with PC26, with PC49 and in the test with SC27B was “inactive” in each case. Moreover, the Potency result in the test on TAB109, in the test with TAB113, in the test with TAB165 and in the test with W2 was “inactive” in each case. For the same compound, the max response in the test with CRL-7250 was -3.83% and -4.06%; in the test with HaCat, -5.79%; in the test on KB-3-1, 2.64% and 7.08%. Besides, in the test with HaCat, the result was inactive.
